# Shown is part of a subset that was picked to be rich in the strongest signals.
# B1: CVN-E41G (protein)
# chain: MHHHHHHENLYFQSGNFSQACYNSAIQGSVLTSTCIRTNGGYNTSSIDLNSVIGNVDGSLKWQGSNFIETCRNTQLAGSSELAAECKTRAQQFVSTKINLDDHIAAIDGTLKYE
# Assays:
# Assay in all cases: glycan array binding signal (z-score within array); higher = stronger binding
# Conditions in all cases: glycan notation: IUPAC condensed, linker removed; mutation: E41G
# Fuc(a1-2)Gal(b1-3)GalNAc = biological target: Fuc(a1-2)Gal(b1-3)GalNAc
# Summary of the method: (§1)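 Glycan array binding is given as a within-array Z-score, which can be read as non-binding when negative. The arrays, 3228 of them, came from the Consortium for Functional Glycomics database and were retained only where the protein sequence was available. Z-scores were averaged across arrays of the same protein sequence at different concentrations or buffers and across linkers.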
# [1] = biological target: Fuc(a1-2)Gal(b1-3)GlcNAc(b1-3)GalNAc
# Summary of the method: as §1
# [2] = biological target: Fuc(a1-2)Gal(b1-3)GlcNAc(b1-3)[Fuc(a1-2)Gal(b1-3)GlcNAc(b1-6)]GalNAc
# Summary of the method: as §1
# [3] = biological target: Fuc(a1-2)Gal(b1-3)GlcNAc6S
# Summary of the method: as §1
# [4] = biological target: Fuc(a1-2)Gal(b1-3)[Fuc(a1-4)]GlcNAc
# Summary of the method: as §1
# [5] = biological target: Fuc(a1-2)Gal(b1-4)GlcNAc6S
# Summary of the method: as §1
# [6] = biological target: Fuc(a1-2)Gal(b1-4)[Fuc(a1-3)]GlcNAc(b1-2)[Fuc(a1-2)Gal(b1-4)[Fuc(a1-3)]GlcNAc(b1-4)]Man(a1-3)[Fuc(a1-2)Gal(b1-4)[Fuc(a1-3)]GlcNAc(b1-2)Man(a1-6)]Man(b1-4)GlcNAc(b1-4)GlcNAc
# Summary of the method: as §1
# [7] = biological target: Fuc(a1-2)Gal6S(b1-4)Glc6S
# Summary of the method: as §1
# [8] = biological target: Fuc(a1-2)[Gal(a1-3)]Gal(b1-4)Glc
# Summary of the method: as §1
# [9] = biological target: Fuc(a1-2)[Gal(a1-3)]Gal(b1-4)GlcNAc(b1-2)Man(a1-3)[Fuc(a1-2)[Gal(a1-3)]Gal(b1-4)GlcNAc(b1-2)Man(a1-6)]Man(b1-4)GlcNAc(b1-4)GlcNAc
# Summary of the method: as §1
# [10] = biological target: Fuc(a1-2)[Gal(a1-3)]Gal(b1-4)GlcNAc(b1-3)GalNAc
# Summary of the method: as §1
# [11] = biological target: Fuc(a1-2)[GalNAc(a1-3)]Gal(b1-3)GlcNAc(b1-2)Man(a1-3)[Fuc(a1-2)[GalNAc(a1-3)]Gal(b1-3)GlcNAc(b1-2)Man(a1-6)]Man(b1-4)GlcNAc(b1-4)[Fuc(a1-6)]GlcNAc
# Summary of the method: as §1
# [12] = biological target: Fuc(a1-2)[GalNAc(a1-3)]Gal(b1-4)GlcNAc(b1-3)Gal(b1-4)GlcNAc(b1-3)Gal(b1-4)GlcNAc
# Summary of the method: as §1
# Gal(a1-3)Gal(b1-3)GlcNAc = biological target: Gal(a1-3)Gal(b1-3)GlcNAc
# Summary of the method: as §1
# [13] = biological target: Gal(a1-3)Gal(b1-3)[Fuc(a1-4)]GlcNAc(b1-2)Man(a1-3)[Gal(a1-3)Gal(b1-3)[Fuc(a1-4)]GlcNAc(b1-2)Man(a1-6)]Man(b1-4)GlcNAc(b1-4)GlcNAc
# Summary of the method: as §1
# Gal(b1-2)Gal = biological target: Gal(b1-2)Gal
# Summary of the method: as §1
# [14] = biological target: Gal(b1-3)GalNAc(a1-3)[Fuc(a1-2)]Gal(b1-4)Glc
# Summary of the method: as §1
# [15] = biological target: Gal(b1-3)GlcNAc(b1-2)Man(a1-3)[Gal(b1-3)GlcNAc(b1-2)Man(a1-6)]Man(b1-4)GlcNAc(b1-4)GlcNAc
# Summary of the method: as §1
# [16] = biological target: Gal(b1-3)GlcNAc(b1-2)Man(a1-3)[Gal(b1-3)GlcNAc(b1-2)Man(a1-6)]Man(b1-4)GlcNAc(b1-4)[Fuc(a1-6)]GlcNAc
# Summary of the method: as §1
# [17] = biological target: Gal(b1-3)GlcNAc(b1-3)Gal(b1-3)GlcNAc
# Summary of the method: as §1
# [18] = biological target: Gal(b1-3)GlcNAc(b1-3)Gal(b1-4)GlcNAc(b1-2)[Gal(b1-3)GlcNAc(b1-3)Gal(b1-4)GlcNAc(b1-6)]Man(a1-6)[Gal(b1-3)GlcNAc(b1-3)Gal(b1-4)GlcNAc(b1-2)Man(a1-3)]Man(b1-4)GlcNAc(b1-4)[Fuc(a1-6)]GlcNAc
# Summary of the method: as §1
# [19] = biological target: Gal(b1-3)[Fuc(a1-4)]GlcNAc(b1-3)Gal(b1-4)[Fuc(a1-3)]GlcNAc
# Summary of the method: as §1
# [20] = biological target: Gal(b1-3)[Neu5Ac(b2-6)]GalNAc
# Summary of the method: as §1
# [21] = biological target: Gal(b1-4)GlcNAc(b1-2)Man(a1-3)[Gal(b1-4)GlcNAc(b1-2)Man(a1-6)]Man(b1-4)GlcNAc(b1-4)[Fuc(a1-6)]GlcNAc
# Summary of the method: as §1
# [22] = biological target: Gal(b1-4)GlcNAc(b1-2)[Gal(b1-4)GlcNAc(b1-4)]Man(a1-3)[Gal(b1-4)GlcNAc(b1-2)Man(a1-6)]Man(b1-4)GlcNAc(b1-4)GlcNAc
# Summary of the method: as §1
# [23] = biological target: Gal(b1-4)GlcNAc(b1-3)Gal(b1-4)GlcNAc(b1-3)Gal(b1-4)GlcNAc(b1-3)Gal(b1-4)GlcNAc(b1-2)[Gal(b1-4)GlcNAc(b1-3)Gal(b1-4)GlcNAc(b1-3)Gal(b1-4)GlcNAc(b1-3)Gal(b1-4)GlcNAc(b1-6)]Man(a1-6)[Gal(b1-4)GlcNAc(b1-3)Gal(b1-4)GlcNAc(b1-3)Gal(b1-4)GlcNAc(b1-3)Gal(b1-4)GlcNAc(b1-2)Man(a1-3)]Man(b1-4)GlcNAc(b1-4)[Fuc(a1-6)]GlcNAc
# Summary of the method: as §1
# [24] = biological target: Gal(b1-4)GlcNAc(b1-3)Gal(b1-4)[Fuc(a1-3)]GlcNAc(b1-3)Gal(b1-4)[Fuc(a1-3)]GlcNAc
# Summary of the method: as §1
binder,measurement,setting,value
B1,glycan array binding signal (z-score),Fuc(a1-2)Gal(b1-3)GalNAc,-0.178
same,glycan array binding signal (z-score),[1],-0.168
same,glycan array binding signal (z-score),[2],-0.093
same,glycan array binding signal (z-score),[3],-0.182
same,glycan array binding signal (z-score),[4],-0.157
same,glycan array binding signal (z-score),[5],-0.144
same,glycan array binding signal (z-score),[6],0.014
same,glycan array binding signal (z-score),[7],-0.023
same,glycan array binding signal (z-score),[8],-0.166
same,glycan array binding signal (z-score),[9],-0.122
same,glycan array binding signal (z-score),[10],-0.189
same,glycan array binding signal (z-score),[11],0.532
same,glycan array binding signal (z-score),[12],-0.163
same,glycan array binding signal (z-score),Gal(a1-3)Gal(b1-3)GlcNAc,-0.138
same,glycan array binding signal (z-score),[13],1
same,glycan array binding signal (z-score),Gal(b1-2)Gal,-0.147
same,glycan array binding signal (z-score),[14],-0.175
same,glycan array binding signal (z-score),[15],0.069
same,glycan array binding signal (z-score),[16],-0.141
same,glycan array binding signal (z-score),[17],-0.13
same,glycan array binding signal (z-score),[18],1.02
same,glycan array binding signal (z-score),[19],-0.151
same,glycan array binding signal (z-score),[20],-0.158
same,glycan array binding signal (z-score),[21],-0.15
same,glycan array binding signal (z-score),[22],-0.165
same,glycan array binding signal (z-score),[23],-0.125
same,glycan array binding signal (z-score),[24],-0.099

# From the supplement of paper PMC8728848
